Data on 9 molecules can be found in PubChem BioAssay (NCI).

What all share (assay): NCI-60 one-dose screen, 48 h (100 = growth as untreated, 0 = no growth, -100 = all killed)
Common to all, as to conditions: 10 µM unless noted

Assay [1] relates to SK-MEL-2 melanoma.
Assay [2] concerns EKVX NSCLC.
Assay [3] has as its system SN12C renal.
Assay [4] has as its system UO-31 renal.
Assay [5] relates to TK-10 renal.
Assay [6] relates to ACHN renal.
Assay [7] relates to CAKI-1 renal.
Assay [8] has as its system A498 renal.
Assay [9] deals with RPMI-8226 leukemia.
Assay [10] relates to OVCAR-8 ovarian.
In assay [11] the test system is OVCAR-5 ovarian.
For assay [12], the system named is OVCAR-4 ovarian.
Assay [13] relates to SK-OV-3 ovarian.
The test system of assay [14] is OVCAR-3 ovarian.
The subject of assay [15] is HS 578T breast.
For assay [16], the system named is NCI/ADR-RES ovarian.
Assay [17] relates to CCRF-CEM leukemia.
For assay [18], the system named is MOLT-4 leukemia.
Assay [19] relates to SR leukemia.
For assay [20], the system named is IGROV1 ovarian.

About 83,000 compounds went through this panel and 20% of them were active in at least one assay; those are over-represented in the sample as a whole.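 96-well plates, one dose, 48 hours. Percent growth reported; active if below 10.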 Unmarked numbers belong to inactive results. The source made the active and inactive calls.

For the molecule `CCN(CC)c1ccc(/C=C2/NC(=O)NC2=O)cc1`, the growth in assay [1] was 8.13% (active); in [2] it was 1.53% (active); in assay [3] it was 55.9%; in [4], 53.5%; in [5], 49.5%; in assay [6] it was 71.4%. Also, the growth in assay [7] is 39%; in [8] it was 23.8%; in [9] it was 74.1%; in assay [10] it was 79.9%; in [11] it was 33.2%; in assay [12], 77%. Further, the growth in [13] is 33.7%; in [14], 19.3%; in [15], -2.99% (active); in assay [16] it was -31.9% (active).

For `CCSCC1CC(O)(c2ccccc2)C(c2ccccc2)C(c2ccc(F)cc2)O1` (stereo not drawn), the growth in assay [1] was -0.854% (active); in [2] it was 0.894% (active); in assay [3], -22.9% (active); in [4] it was -0.34% (active); in [5], -15.4% (active); in assay [6], -14.3% (active). Besides, the growth in assay [7] is -13.5% (active); in [17], 2.04% (active); in assay [18], -48.2% (active); in assay [19], 1.33% (active); in assay [9] it was -16.1% (active); in [10], 1.93% (active). In addition, the growth was -2.48% (active) in [11]; -9.01% (active) in assay [12]; 6.98% (active) in [13]; -62.9% (active) in assay [14]; -35.3% (active) in [15]; -24.8% (active) in assay [16].

`C=CCOc1ccc2c(C)cc(=O)oc2c1`: the growth in [1] was 129%; in [2] it was 106%; in [3] it was 115%; in [4], 115%; in assay [5], 91.9%; in assay [6], 108%. In addition, the growth in assay [7] is 97.9%; in assay [17], 96.2%; in assay [18] it was 107%; in assay [19], 128%; in [9] it was 93.8%; in assay [10], 103%. For the same molecule, the growth in assay [11] was 113%; in [13], 117%; in [20] it was 113%; in [14], 105%; in assay [16], 104%.

Take `C=C(C)[C@@H]1CC[C@]2(C(=O)NS(=O)(=O)c3ccccc3)CC[C@]3(C)[C@H](CC[C@@H]4[C@@]5(C)CC[C@H](OC(=O)NS(=O)(=O)c6ccccc6)C(C)(C)[C@@H]5CC[C@]43C)[C@@H]12`: the growth in [1] is -6.1% (active); in assay [2] it was 27.5%; in assay [3], 13%; in assay [4], 8.04% (active); in [5], 24%; in [6] it was 14.6%. In addition, the growth in assay [7] is 24.8%; in assay [8] it was -2.66% (active); in assay [9], -55.3% (active); in [10], 18.4%; in assay [11], 15.5%; in assay [12], 38.1%. The growth in assay [13] is 29.7%; in assay [20], 17.6%; in assay [14], -31.3% (active); in assay [15], 14.5%; in assay [16] it was 17.1%.

Take `CCCCn1cnc2c(SCc3ccc([N+](=O)[O-])cc3)nc(N)nc21`: the growth in assay [1] is 91.5%; in assay [2], 103%; in assay [3], 87%; in [4], 65.2%; in [5], 85%; in [6], 87.5%. Moreover, the growth in assay [7] is 87.7%; in [17], 86.3%; in assay [19], 37.6%; in assay [10], 90.9%; in assay [11], 91.5%; in [12] it was 76.3%. Besides, the growth was 116% in assay [13]; 90.3% in [20]; 98.4% in assay [14]; 107% in [15]; 89.3% in [16].

Consider `Fc1ccc(-c2nc(-c3ccc(-c4nc5ccc(F)cc5[nH]4)cc3)no2)cc1`, for which the growth in [1] is 102%; in assay [2], 85.1%; in assay [3], 84.3%; in assay [4], 84.4%; in [5], 119%; in assay [6], 71%. Further, the growth in [7] was 81.3%; in [17] it was 74.9%; in assay [18] it was 94.8%; in assay [9], 88.1%; in assay [10] it was 86.5%; in [12], -8.43% (active). Besides, the growth in assay [13] was 39.8%; in assay [20] it was 74.3%; in assay [15], 71.3%; in assay [16], 73.9%.

In the case of `COc1cc(C2CC(=O)Nc3c2cnn3C)cc(OC)c1OC` (stereo not drawn), the growth in [1] was 113%; in assay [2], 119%; in assay [3] it was 114%; in [4], 90.7%; in [5], 117%; in [6], 108%. Further, the growth was 106% in [7]; 114% in [17]; 102% in [18]; 103% in assay [19]; 112% in [9]; 103% in assay [10]. The growth in [11] is 109%; in assay [12], 113%; in assay [13] it was 95.1%; in assay [20], 108%; in assay [14], 106%; in assay [15], 111%. In addition, the growth in assay [16] was 105%.

`CCN(CC)CC(=O)Nc1c(C)ccc(N)c1C`: the growth in assay [1] was 99.4%; in [2], 96.5%; in [3], 99.4%; in assay [4] it was 86.2%; in [5], 100%; in assay [6], 112%. The growth was 102% in assay [7]; 112% in assay [17]; 115% in assay [18]; 151% in [19]; 111% in assay [9]; 105% in [10]. In addition, the growth is 99.2% in assay [11]; 99.1% in [12]; 96.7% in [13]; 95.4% in assay [20]; 109% in assay [14]; 105% in [15]. Besides, in assay [16], the growth is 99.2%.

For `CC(=O)Nc1c(Br)cc2c(c1Br)Cc1cc(Br)ccc1-2`, the growth is 99.6% in assay [1]; 55.3% in assay [2]; 83.1% in assay [3]; 67.3% in [4]; 109% in [5]; 60.8% in assay [6]. Besides, the growth was 81.1% in assay [7]; 66.4% in [17]; 76.9% in [18]; 54.4% in assay [19]; 83% in assay [9]; 68.7% in assay [10]. Further, the growth was 108% in assay [11]; 9.85% (active) in [12]; 85.7% in [13]; 45% in assay [20]; 87% in assay [14]; -7.93% (active) in assay [15]. Further, in assay [16], the growth is 76.1%.
